# Screens: PubChem BioAssay, National Center for Advancing Translational Sciences (NCATS)
# CHX counter – affects cycloheximide protein synthesis inhibition readout, counter-screen; cell reporter, cycloheximide protein synthesis inhibition counterscreen; max response, %; 300,000 compounds, 12% hits; in the data active = max response mostly above about 13%, no sharp cut-off; inactive = mostly below about 14%; also: read at 38.3 µM for the half of the compounds with a filed dose; 0% is about no effect
# NS1 inh – blocks influenza NS1 protein function. 270,000 compounds, 0.4% hits. AID 2326. Potency, µM (top dose mostly 46.1 µM), for inactives: top-dose activity, positive = more growth; calls by dose curve; also: potency is read from the fitted curve at half-maximal effect; actives are rising curves; nearly all actives have a fitted effect of over 50% in size
#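 In this qHTS, NS1 from influenza A is expressed in budding yeast, where it slows growth. Cells are switched from glucose to 2% galactose medium (pH 6.0, -URA), treated with compound, and growth recovery is read at OD600.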
# Pf growth 48h – P. falciparum growth inhibition at 48 hours (one generation); P. falciparum luciferase growth in erythrocytes, 48 h; Potency, µM (series often up to 28.7 µM), for inactives: at the top dose activity change, negative = inhibition, usual class: inhibitors; 310,000 compounds, 5.9% hits; also: potency is read from the fitted curve at half-maximal effect; % is scaled to controls: 0 for no effect and ±100 for the full control effect
#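 Luminescence readout; reporter = integrated firefly luciferase in P. falciparum. RBC culture at 2% hematocrit, 0.1% parasitemia final, 37 C/5% CO2; decreased signal taken as growth inhibition.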
# Pf growth 96h – P. falciparum growth inhibition at 96 hours. AID 504834. 320,000 compounds, 6.9% hits. P. falciparum luciferase reporter growth, 96 h. Potency, µM (titrated, usually from 28.7 µM), for the others: top-dose activity change, negative = inhibition, usual class: inhibitors; also: potency is read from the fitted curve at half-maximal effect; % is scaled to controls: 0 for no effect and ±100 for the full control effect
#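 Delayed-death screen, second-generation endpoint: infected erythrocytes, 2% hematocrit, 0.05% parasitemia final; 96 hours at 37 C, 5% CO2; luciferase detection reagent; luminescence decrease equals reduced growth.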
# FBPA Giardia inh – blocks Giardia fructose-bisphosphate aldolase activity | purified Giardia FBPA | AID 2451 | Potency, µM (top dose mostly 59.6 µM), for inactives: at the top dose activity, negative = inhibition, hits mostly inhibitors | 290,000 compounds, 0.71% hits; also: potency is read from the fitted curve at half-maximal effect; % is scaled to controls: 0 for no effect and ±100 for the full control effect; nearly all actives have a fitted effect of over 55% in size
# Target sequence (A8B2U2 whole entry, looked up): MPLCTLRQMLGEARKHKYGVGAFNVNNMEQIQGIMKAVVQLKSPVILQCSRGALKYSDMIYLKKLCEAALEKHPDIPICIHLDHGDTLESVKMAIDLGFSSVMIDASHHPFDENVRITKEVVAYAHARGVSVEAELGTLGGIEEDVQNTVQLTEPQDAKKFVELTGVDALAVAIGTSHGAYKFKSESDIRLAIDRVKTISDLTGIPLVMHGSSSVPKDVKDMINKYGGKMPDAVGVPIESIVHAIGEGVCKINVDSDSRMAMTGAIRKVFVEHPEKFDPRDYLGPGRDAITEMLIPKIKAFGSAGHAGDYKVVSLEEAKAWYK
#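 Giardia FBPA (40 nM reagent) was preincubated 10 min at RT with compound (up to 57.5 uM final), then substrate plus GAPDH/TPI/NAD/arsenate coupling system with diaphorase/resazurin was added; resorufin fluorescence (525/598 nm) was read after 20 min.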
# Shiga toxin inh – Shiga toxin inhibition; Vero cells, Shiga toxin protein synthesis inhibition reporter; 290,000 compounds, 9.2% hits; AID 2315; inhibition, % at 38.7 µM; in the data active = inhibition mostly above about 28%, no sharp cut-off; inactive = mostly below about 43%; also: 0% is about no effect
# * marks the source's active call; other numbers are inactive results; ? = inconclusive; nt = no result shown; [ ] = another dose, or the depositor's remark. Most compounds without a hit are left out; they make up all but 21% or so of the library. Unless noted, calls follow the shape of the dose curve; as a rule, active = well fitted curve in the direction sought with a large enough effect; inconclusive = small, poorly fitted or top-dose-only effect, or another doubt; inactive = no such curve, though single readings can be large; an effect the other way counts as inactive or inconclusive.
SMILES,CHX counter,NS1 inh,Pf growth 48h,Pf growth 96h,FBPA Giardia inh,Shiga toxin inh
O=C(Nc1ccc2c(c1)OCCO2)c1cccs1,54.5*,-9.6%,97.5%,2.62µM*,-4.0%,47.4*
c1ccc(Cn2c(-c3ccccc3)c[n+]3c2SCCC3)cc1,-1.2,4.0%,1.04µM*,?,4.1%,-10.7
COCCn1nnnc1C(c1ccc(OC)c(OC)c1)N1CCN(c2nc3ccccc3s2)CC1 (stereo unspecified),-1.8,-12.3%,13.1µM*,2.94µM*,-14.3%,-18.6
O=C(O)CCCC(=O)Nc1cccc(-c2nc3ccccc3[nH]2)c1,-3.4,-3.5%,-4.3%,-17.9%,-11.5%,-13.6
CCNc1nc(OCCNC(C)=O)nc(N(C)C)n1,4.3,?,66.1%,1.47µM*,3.1%,-11.6
CC(C)CN=CC1=C(O)c2ccccc2C1=O,36.6*,-1.9%,219.6%,271.7%,2.9%,71.9*
CC(=O)c1cccc(N2Cc3ccccc3C2=NC(=O)CCl)c1,24.6*,4.6%,-25.9%,13.1µM*,-25.5%,42.7
N#CC1(NC(=O)COC(=O)c2nc(Cl)c(Cl)c(N)c2Cl)CCCCC1,nt,nt,12.7%,41.6%,nt,nt
CCOC(=O)c1cc2c(=O)c3cc(C)ccc3oc2nc1C,39.6*,0.7%,244.8%,331.8%,9.0%,51.7*
O=S(=O)(Nc1nc(-c2ccccc2)cs1)c1cccc(C(F)(F)F)c1,-1.9,-17.1%,35.1%,0.0%,1.1%,2.3
O=C(NC12CC3CC(CC(C3)C1)C2)c1ccccc1O,16.1,-58.7%,7.38µM*,nt,-1.7%,41.1
O=C1CCCC/C1=N\Nc1ccc(C2CCCCC2)cc1,38.7*,-5.0%,221.2%,-0.1%,-22.9%,64.5*
CC(=O)NC1C(=O)N=C(SCC(=O)Nc2cccc(Cl)c2)NC1=O (stereo unspecified),2.3,nt,17.0%,?,0.8%,11.2
O=C(COC(=O)c1c2c(nc3ccccc13)CCCC2)Nc1ccc2c(c1)OCO2,13.7,-46.5%,?,10.4µM*,0.7%,23.3
CSc1nc2ccc(S(=O)(=O)N3CCCC3)cc2s1,-2.4,-88.1%,-7.8%,nt,5.0%,25.0
NC(=O)C(Cc1ccccc1)NS(=O)(=O)c1ccc(N2CCCC2=O)cc1 (stereo unspecified),-3.7,-3.3%,-3.8%,9.28µM*,2.0%,-1.9
O=[N+]([O-])c1cc(-c2cnc3ccccc3n2)ccc1Oc1ccc(Cl)cc1,37.9*,-2.9%,15.2%,?,-2.4%,39.3*
CN(C)C(=O)C(=O)c1c(-c2ccccc2)cc2ccccn12,7.9,-19.8%,-2.9%,8.8%,21.4%,11.1
COc1ccccc1NS(=O)(=O)c1ccc(C)c(NC(=O)C2CCCO2)c1 (stereo unspecified),nt,nt,-15.4%,-13.0%,nt,nt
COC(=O)c1sc(S(=O)(=O)NC(Cc2ccccc2)C(=O)O)c(C(=O)OC)c1C (stereo unspecified),nt,nt,0.6%,-6.7%,nt,nt
CCCc1sc(N/N=C/c2ccccn2)nc1-c1ccc(Br)cc1,6.1,8.6%,1.65µM*,9.2%,7.3%,19.2
CCc1nc2oc3ccccc3c(=O)c2cc1C(=O)OC,24.3*,2.5%,117.9%,49.4%,-0.5%,51.0*
COc1ccc(NC(=O)c2cc(-c3ccc(C)cc3)on2)cc1OC,-0.2,-10.3%,5.0%,5.6%,8.3%,-13.6
Cn1c(CCCNC(=O)c2ccccc2)nc2ccccc21,-1.2,-4.1%,-2.9%,-15.4%,0.8%,4.1
CC(=O)c1ccc[n+](CC(=O)NC(C)c2ccccc2)c1 (stereo unspecified),-6.5,0.4%,20.8%,?,7.7%,-10.2
SMILES,CHX counter,NS1 inh,Pf growth 48h,Pf growth 96h,FBPA Giardia inh,Shiga toxin inh
COc1cccc(-n2cc(C(=O)NCCCOC(C)C)c3ccccc3c2=O)c1,-0.8,-3.1%,9.3%,-10.4%,6.5%,-0.6
CC(=O)c1cc(Cl)ccc1OCC(=O)Nc1cccc(S(=O)(=O)N2CCCC2)c1,nt,nt,?,3.7µM*,nt,nt
CC1C/C(=N/N2C(=O)CSC2=S)CC(C)(C)C1 (stereo unspecified),-2.9,6.7%,31.4%,13.1µM*,-3.9%,-2.8
O=C(N/N=C/c1ccc(O)c([N+](=O)[O-])c1)C1CC1(c1ccccc1)c1ccccc1 (stereo unspecified),-1.4,5.4%,?,335.8%,-0.5%,-12.0
CN(C)/C=C/c1onc(-c2c(F)cccc2Cl)c1C#N,27.5*,nt,16.4%,5.7%,-3.5%,109.0*
COc1ccc(OCCOC(=O)c2cc(S(=O)(=O)N3CCOCC3)c(Cl)cc2Cl)cc1,nt,nt,?,20.9%,nt,nt
COc1cccc(C(=O)/C(C#N)=N/Nc2cccc(-c3ccnc(C)n3)c2)c1,-0.9,-5.8%,?,?,0.3%,-8.6
Cc1ccc(NC(=O)Nc2ccc3c(c2)OCO3)cc1F,72.9*,-3.3%,77.0%,37.1%,5.1%,90.4*
OCc1cccc(Cl)c1Cl,-5.5,nt,nt,nt,-6.8%,10.3
CS(=O)(=O)Nc1cccc(-c2ccc3ncnc(N4CCOCC4)c3c2)c1,nt,nt,nt,nt,5.2%,nt
Cn1c([N+](=O)[O-])cnc1CN1CCN(CCO)CC1,nt,-2.0%,nt,nt,nt,nt
COc1ccc(Nc2nc(C)c3ccccc3n2)cc1,27.0*,-15.8%,115.1%,3.7µM*,-9.4%,135.0*
COc1ccc(CNC(=O)c2ccc[nH]2)cc1,4.3,6.9%,21.1%,-8.5%,-2.6%,20.6
CC(=O)Nc1ccc(-c2cn3cc(C)ccc3n2)cc1,41.6*,1.6%,154.6%,144.8%,-12.7%,61.2*
Cc1ccccc1OCCC(=O)Nc1ccc(N2CCOCC2)cc1N1CCOCC1,nt,nt,?,-6.6%,nt,nt
CC1CCCCC1NC(=O)/C(C#N)=C/c1ccc(F)c(F)c1 (stereo unspecified),-2.5,-5.6%,11.7µM*,?,-3.3%,-6.0
Cc1cccc(C)c1Nc1oc(-c2ccccc2)nc1-c1cccc2ccccc12,nt,nt,nt,nt,0.1%,nt
COc1ccc(Nc2nc(-c3sc(C)nc3C)cs2)c(OC)c1,8.8*,-107.8%,-8.4%,?,3.2%,13.5
CSc1nc(N)nc(-c2cccs2)c1C#N,13.4,-57.2%,61.5%,83.9%,-0.3%,17.4
COc1ccc(-c2cc(-c3ccccc3)c(C#N)c(SCC(=O)Nc3ncc(C)s3)n2)cc1,-2.9,-3.0%,13.1µM*,-12.6%,0.4%,-3.1
